The values below come from PubChem BioAssay AID1347056 (Sanford-Burnham Center for Chemical Genomics, 2019).

As usually defined, the inhibition is the change of the read-out against control, counted positive when it falls.

Out of some 360,000 compounds screened, about 3,600 (1%) were called active. The entries come from a sample that favours actives as a whole. A number with no mark means an inactive call.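 Rule for the calls: active = compounds whose plate-normalised and pattern-corrected inhibition of the luciferase reporter signal at the single screening dose is 50% or more; inactive = the rest.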

The assay in a line: inhibitors of TROY-driven NF-kB signaling, primary screen, Q293 LMP1-TROYcd cells, NF-kB luciferase, uHTS (AID 1347056). As to conditions: Q293 LMP1-TROYcd NF-kB luciferase reporter, 4 h; at 10 µM; active compounds read high. On the technique in general: Reporter assays use an easily measured gene product as a stand-in for the process of interest.
As to `Cc1ccc(S(=O)(=O)N2CCC(C(=O)N[C@@H](C)C(=O)NCc3ccco3)CC2)cc1`, the inhibition is 13.7%.

In the case of `O=C(CN1C(=O)/C(=C/c2ccccc2F)Sc2ccccc21)NCc1cccnc1`, the inhibition was 44.7%.

As to `CN(C)CCNC(=O)c1ccc(Cl)c2cc3ccccc3nc12`, the inhibition was 51.8% (active).

`CCc1ccc(NC(=O)C(C)OC(=O)/C=C/c2cccc([N+](=O)[O-])c2)cc1` (stereo not drawn): the inhibition is 7.86%.

In the case of `CCN(CC)CCNC(=O)c1sc2ncn(CC(=O)Nc3ccc(C)c(Cl)c3)c(=O)c2c1C`, the inhibition was 6.8%.

Take `N#Cc1c(/N=C/N2CCCC2)oc(-c2ccccc2)c1-c1ccccc1`: the inhibition is 51.8% (active).

Consider `Cc1ccc(NNC(=O)C2CCC2)cc1C`, for which the inhibition was -8.76%.

On to `CCOC(=O)[C@]12CCC=C1N(CCC1=CCCCC1)C(=O)[C@H](CC(=O)NCc1ccc(C)o1)C2`, for which the inhibition is -3.05%.

Turning to `COc1ccc(Cl)cc1S(=O)(=O)Nc1cccc(C(=O)O)c1`, the inhibition was 1.76%.

Consider `CC1CCCCC1NC(=O)Cn1cnc2c1c(=O)n(C)c(=O)n2C` (stereo not drawn), for which the inhibition is -7%.

Consider `Cc1cccc(C(=O)OC(C)CN2CCN(C)CC2)c1` (stereo not drawn), for which the inhibition is 58% (active).

As for `N#Cc1c(-c2cccs2)nc(SCC(=O)c2ccc(Br)cc2)[nH]c1=O`, the inhibition was 18.2%.

`CCN(CC)C(=O)c1nc[nH]c1C(=O)N(C)Cc1ccccc1`: the inhibition is -9.82%.

On to `CC(C)(C)c1nc2ccccc2c(=O)n1N1C(=O)c2ccccc2C1=O`, for which the inhibition is 12.4%.

As for `COCCCNC(=O)CNC(=S)N(Cc1cc(OC)c(OC)c(OC)c1)C1CCCC1`, the inhibition was 10.9%.

As for `Cc1cccc(OC(=O)c2sc3ncn(C)c(=O)c3c2C)c1`, the inhibition was -27.1%.

For `COc1ccc(C(CNC(=O)c2ccc(OCc3cscn3)cc2)N2CCCC2)cc1` (stereo not drawn), the inhibition was 0.55%.

As to `O=C(O)CCCC(=O)Nc1ccccc1-n1ccnc1`, the inhibition was 13%.

With `CCOc1ccc(NC(=O)C2CC(=O)N=C(N)S2)cc1` (stereo not drawn), the inhibition was 15.3%.

Take `Cn1c(=O)c2c(nc(Br)n2CCSc2nc3ccccc3o2)n(C)c1=O`: the inhibition is -10.2%.

Regarding `CCCN(CCC)CCNC(=O)c1cc2c(C)nc3ccccc3c2o1`, the inhibition is -8.54%.

For `COc1ccc(C2=NOC(C(=O)NCc3ccco3)C2)cc1OC` (stereo not drawn), the inhibition was 14.5%.

`O=C(NCC(=O)N1CCN(c2ccccc2F)CC1)c1cccs1`: the inhibition is -32.6%.

With `COc1ccc(-c2nn(-c3ccccc3)cc2CN2CCCO2)c(F)c1`, the inhibition was -17.1%.

As to `Cc1ccc(CNCc2ccc3c(c2)OCO3)c(C)c1`, the inhibition is -5.84%.

For `Cc1ccc2nc(-c3ccc(Br)cc3)cn2c1`, the inhibition is 71.4% (active).

As to `CC(C)COC(=O)C1C2C=CC3(CN(C(C)c4ccc(Br)cc4)C(=O)C13)O2` (stereo not drawn), the inhibition is -13.1%.

For `COc1ccccc1CN(C)c1nnnn1-c1ccccc1`, the inhibition is 7.2%.

Take `Cc1ccc(CN(Cc2cccnc2)C(=S)Nc2cc(Cl)ccc2C)cc1`: the inhibition is -0.68%.

On to `Cc1cc(C)c(NC(=O)CN2CCOCCOCCOCCOCC2)c(C)c1`, for which the inhibition was 3.84%.

As to `COc1cccc(CNc2nc(NCc3ccccc3OC)nc3ccsc23)c1`, the inhibition is 53.4% (active).

For `CCN(C(=O)CSc1nnc(-c2ccncc2)o1)c1ccccc1`, the inhibition is 2.98%.

Take `COc1ccc(C2/C(=C(/O)c3ccccc3)C(=O)C(=O)N2c2ncccn2)cc1OC` (stereo not drawn): the inhibition is -2.92%.

For the compound `CC(=O)c1cc(NC(=O)c2ccccc2)c(=O)oc1/C=C/N(C)C`, the inhibition was 7.35%.

Take `COc1ccc(CCNC(=O)c2ccccc2-c2ccccc2C(=O)O)cc1OC`: the inhibition is -8%.

`Cc1cc(=O)oc2c(C)c(OCC(=O)NCCc3ccc(S(N)(=O)=O)cc3)ccc12`: the inhibition is -2.4%.

For `Cc1ccc(SC(CC(=O)c2ccc(C(C)(C)C)cc2)C(=O)O)cc1` (stereo not drawn), the inhibition was 14.6%.

With `O=C(O)c1ccc(Cn2cnc3c(=S)nc[nH]c32)cc1`, the inhibition is 12.2%.

With `CC(C)(CNC(=O)CNC(=O)C1CCCCC1)N1CCOCC1`, the inhibition was 6.69%.

Consider `CCOC(=O)c1c(-c2ccccc2)oc2cc(Br)c(O)c(C=O)c12`, for which the inhibition was 74.6% (active).

Turning to `COc1ccccc1NC(=O)N1CCCC1C(=O)NCc1cccs1` (stereo not drawn), the inhibition is 7.15%.

Turning to `COc1cccc(-c2cc3nc(NCc4ccccc4OC)n(C)c(=O)c3s2)c1`, the inhibition was -20.1%.

With `CCCNC(=O)C(=O)Nc1cc2c3c(c1)CCC(=O)N3CCC2`, the inhibition was -5.66%.

Take `CCCCC(NS(=O)(=O)c1ccc(C)cc1)C(=O)Oc1ccc2c3c(c(=O)oc2c1)CCC3` (stereo not drawn): the inhibition is 69.9% (active).

Regarding `CC(OC(=O)CNC(=O)c1ccc(Cl)c([N+](=O)[O-])c1)C(=O)NCc1ccco1` (stereo not drawn), the inhibition was -1.1%.

For `COC(=O)C1=C(N)Oc2cc(C)oc(=O)c2C1c1cccnc1` (stereo not drawn), the inhibition is -1.83%.

`O=c1c2ccccc2c(-c2ccc(F)cc2)nn1-c1ccc(C(F)(F)F)cc1`: the inhibition was -12.3%.

For `CCOC(=O)c1cnc(SCc2nc(N)nc(Nc3ccc(OC)cc3)n2)nc1N`, the inhibition is -4.61%.

`CSc1ncnc2c1ncn2CCCNCC1CCCCC1`: the inhibition is 10.9%.

Turning to `CC(C)n1cnc2c(Nc3cccc(Cl)c3)nc(N(CCO)CCCO)nc21`, the inhibition was 50.8% (active).

`Cc1noc(C)c1S(=O)(=O)N1CCCC(C(=O)Nc2nccs2)C1` (stereo not drawn): the inhibition was -32.5%.

Regarding `O=C(Nc1nnc(C2CC2)s1)C1=NN(C2CCS(=O)(=O)C2)C(=O)CC1` (stereo not drawn), the inhibition was -9.87%.

On to `O=S(=O)(Cc1cc(Sc2ccccc2)nc(-c2ccccc2)n1)c1ccccc1`, for which the inhibition was -3.96%.

As to `CC1CN(C(=O)c2ccccc2NS(=O)(=O)c2cccc([N+](=O)[O-])c2)CC(C)O1` (stereo not drawn), the inhibition is 8.71%.

`O=C(CC(O)(C(F)(F)F)C(F)(F)F)Nc1ccc(Cl)c(Cl)c1`: the inhibition was 59.2% (active).

Regarding `O=C(CNC(=O)c1ccccc1)NCC(=O)OCc1ccc(Cl)cc1`, the inhibition is 17.5%.

On to `Cc1ccc(-c2cn3cc(C)ccc3n2)cc1`, for which the inhibition was 86.4% (active).

With `Cc1c(NC(=O)CCC2CCCCC2)cc(C(=O)N2CCOCC2)cc1[N+](=O)[O-]`, the inhibition is 12.1%.
